The campaign covered roughly 350,000 compounds. About 31,000 (8.9%) were called active. Entries that show only a call come without a potency. Another 15% or so got no clear call; they are omitted. Calls follow the shape of the dose curve; as a rule, active = well fitted inhibition curve with a large enough effect; inconclusive = small, poorly fitted or top-dose-only effect; inactive = no such curve, though single readings can be large or run the other way. Many of the other results were omitted from the sample, so actives are more common in it than they were.
Potency is read from the fitted curve at half-maximal effect.

Chain of Histone-lysine N-methyltransferase EHMT2 (Homo sapiens) (Q96KQ7 913-1193 limits assumed): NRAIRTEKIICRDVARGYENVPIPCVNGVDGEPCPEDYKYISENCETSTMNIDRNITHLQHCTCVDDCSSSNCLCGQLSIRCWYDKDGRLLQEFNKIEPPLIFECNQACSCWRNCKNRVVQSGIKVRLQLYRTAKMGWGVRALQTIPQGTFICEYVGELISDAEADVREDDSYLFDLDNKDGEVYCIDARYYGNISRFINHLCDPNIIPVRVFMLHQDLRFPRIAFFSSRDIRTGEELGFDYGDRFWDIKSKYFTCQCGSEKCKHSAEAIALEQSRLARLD

The target of this assay is Histone-lysine N-methyltransferase EHMT2 (Homo sapiens) (UniProt Q96KQ7). The experiment in a line: qHTS Assay for Inhibitors of Histone Lysine Methyltransferase G9a. Also: nearly all actives have a fitted effect of over 75% in size. To be noted: G9a H3K9 monomethylation, AlphaScreen, 2 h; series mostly up to 59 µM. The gist of the method:
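G9a (20 nM) preincubated 15 min RT with compounds, then 500 nM biotinylated H3K9 peptide and 20 uM SAM added; 2 h RT reaction. Monomethyl-H3K9 product detected by AlphaScreen with anti-H3K9me1 antibody, streptavidin donor and anti-rabbit IgG acceptor beads.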
In general terms: qHTS replaces the single test concentration by a dilution series.
For the molecule `Cc1cc(C)c(C#N)c(SCc2[nH]nc3c2C(c2ccccc2)C(C#N)=C(N)O3)n1` (stereo unspecified), the Potency result is “inactive”.
Same read-out and setting: the entry for `COc1ccc(N2CC(NS(=O)(=O)c3ccc4ccccc4c3)CC2=O)cc1` (stereo unspecified) is “inactive”.
With `COc1ccccc1OCCNCC(O)COc1cccc2[nH]c3ccccc3c12` (stereo unspecified), the Potency result was “inactive”.
The same measure, in the same setting: the figure for `CC(=O)N(C1=C(Cl)C(=O)c2ccccc2C1=O)c1ccc(C(=O)O)cc1` is 0.891 µM (active).
In the case of `COc1cc(C(=O)NCC(=O)N2CC=C(c3ccccc3)CC2)cc(OC)c1OC`, the activity, negative = inhibition was -27.5% [at 102 µM] (inactive).
On the same count and under the same terms, in the case of `O=[N+]([O-])c1ccc(N2CCN(CC(O)COc3ccccc3)CC2)cc1` (stereo unspecified) it was -0.815% [at 102 µM] (inactive).
Regarding `Cc1nc2ccn(Cc3cccs3)c(=O)c2cc1C(=O)NCc1ccc(Cl)cc1`, the Potency result is “inactive”.
On the same count and under the same terms, in the case of `Brc1ccc(-c2nnc(-c3ccccc3)o2)o1` it was “inactive”.
On to `CC1=C(c2ccc(Cl)cc2)S(=O)(=O)N=C1N1CCN(c2cc(C)ccc2C)CC1`, for which the Potency entry is “inactive”.
`COc1cccc(NC(=O)Nc2ccc3c(c2)N(C)C(=O)c2ccccc2S3)c1`: the Potency entry is “inactive”.
On the same count and under the same terms, the figure for `NC(=O)c1sc(-c2ccsc2)cc1N` is 14.1 µM (active).
Take `CC1=CC(C)(C)Nc2ccc(OC(=O)CN3C(=O)C4CCCCC4C3=O)cc21` (stereo unspecified): the Potency result is “inactive”.
Regarding `COc1ccc(OC)c(CN2CCN(C(=O)CNC(=O)c3cc(C)cc(C)c3)CC2)c1`, the Potency entry was “inactive”.
The same measure, in the same setting: in the case of `Cc1oc2ncnc(N3CCCCC3)c2c1C(=O)N1CCN(c2cccc(Cl)c2)CC1` it was “inactive”; in that of `S=C(NCc1ccc2c(c1)OCO2)NCc1ccco1`, 31.6 µM (active); in that of `Cc1nnc(NCCO)c2ccccc12`, “inactive”.
With `COCCNC(=O)/C(C#N)=C/c1cccc(OCc2ccccc2)c1`, the activity, negative = inhibition was 2.45% [at 102 µM] (inactive).
With `COc1ccc(C(=O)NC(=S)NNC(=O)c2c(-c3ccccc3)noc2C)cc1`, the Potency is 5.62 µM (active).
For `Cc1ccc(S(=O)(=O)N2[C@@H](c3ccccc3F)C(C(=O)O)=CC[C@H]2c2ccc(Cl)cc2)cc1`, the activity, negative = inhibition is -0.77% [at 2.33 µM] (inactive).
Still for that read-out and setting: the figure for `Cc1ccc2c(CN3CCN(S(=O)(=O)c4ccccc4C(F)(F)F)CC3)cc(=O)oc2c1` is -13.1% [at 12.7 µM] (inactive).
As for `COc1cc(OC)cc(-c2c(-c3cccs3)c3cc(-c4ccc(OC)nc4)ccc3n2C)c1`, the activity, negative = inhibition was 0.323% [at 0.501 µM] (inactive).
Regarding `COc1cccc(/C=C2\Sc3ccc(C(=O)NCC4CCCO4)cc3N(C)C2=O)c1` (stereo unspecified), the Potency result was “inactive”.
`C[C@H](NC(=O)c1ccccc1Cl)C(=O)OCC(=O)N1CCN(c2ccccc2)CC1`: the activity, negative = inhibition was -0.744% [at 12.7 µM] (inactive).
Take `O=C(NCCc1ccccc1)C1CCN(S(=O)(=O)c2ccc(Br)s2)CC1`: the Potency entry was “inactive”.
Consider `O=C(c1cccs1)N(C(=O)c1cccs1)c1ccccn1`, for which the Potency result was “inactive”.
On the same count and under the same terms, in the case of `CON(C)S(=O)(=O)c1ccc2c(c1)NC(=O)C1CCCN21` (stereo unspecified) it was 25.1 µM (active).
With `Cc1ccc(/C=N/NC(=O)CN2CCN(Cc3ccccc3)CC2)s1`, the Potency result was “inactive”.
`NC(=O)N/N=C\c1cccs1`: the activity, negative = inhibition was 6.75% [at 102 µM] (inactive).
`Cc1cc(/C=N/Nc2ccc([N+](=O)[O-])cn2)c(C)n1-c1cccc(C(=O)O)c1`: the Potency was 15.8 µM (active).
With `O=C(NCCCN1CCOCC1)c1ccc([N+](=O)[O-])cc1[N+](=O)[O-]`, the Potency entry is “inactive”.
Turning to `CCOc1ccc2c(c1)c(=O)c(S(=O)(=O)c1ccc(C)cc1)cn2CC`, the activity, negative = inhibition is 6.41% [at 102 µM] (inactive).
Still for that read-out and setting: the figure for `Cc1nc([N+](=O)[O-])cn1CC(=O)Nc1ccc2c(c1)OCO2` is 3.06% [at 102 µM] (inactive).
With `NC(=O)NC(CC(=O)NNC(=O)c1ccccn1)c1ccc(Cl)cc1` (stereo unspecified), the activity, negative = inhibition is 54.7% [at 12.7 µM] (inactive).
Same read-out and setting: the figure for `COCc1c(C(=O)OCC(=O)Nc2ccc(OC(F)F)cc2)oc2ccccc12` is -14.1% [at 12.7 µM] (inactive).
As for `COc1ccc(C(=O)NCC(c2ccc(N(C)C)cc2)N2CCc3ccccc32)c(OC)c1` (stereo unspecified), the Potency entry was “inactive”.
Still for that read-out and setting: in the case of `CCCCNC(=O)c1cn(CC)c2cc(N3CCN(C(=O)c4ccco4)CC3)c(F)cc2c1=O` it was “inactive”.
Still for that read-out and setting: the entry for `CC1CCN(C(=O)CCNC(=O)c2ccccc2)CC1` is “inactive”; for `COc1ccccc1CNc1ccc(-c2nc(-c3ccccc3C)no2)cc1[N+](=O)[O-]` it is “inactive”.
Same read-out and setting: in the case of `COc1ccc(OCCn2ccnc2C)cc1` it was 8.91 µM (active); in that of `Cn1cc(S(=O)(=O)N2CCCCCC2)cc1C(=O)N1CCN(c2ccc(F)cc2)CC1`, “inactive”.
Regarding `CCOc1ccc(-c2cc3nc(C4CCN(C(=O)OC(C)(C)C)CC4)c(C(=O)Nc4cccc(CC)c4)cn3n2)cc1`, the Potency result is “inactive”.
`CC12CCC(=O)N1C(C(=O)Nc1ccc(F)c(F)c1F)CS2` (stereo unspecified): the activity, negative = inhibition is 13.3% [at 12.7 µM] (inactive).
Regarding `c1ccc2cc(CCCc3cc4ccccc4cn3)ncc2c1`, the activity, negative = inhibition is 5.78% [at 0.501 µM] (inactive).
As to `COc1cc(Cl)ccc1OCc1cc(C(=O)N(C)CCc2c(C)n[nH]c2C)no1`, the Potency was 39.8 µM (active).
As for `CN(C)CCCN(C(=O)COc1ccccc1)c1nc2c(Cl)cccc2s1`, the Potency was 31.6 µM (active).
As for `COc1ccc(S(=O)(=O)NCc2cccnc2)cc1NC(=O)c1ccc(C)cc1`, the Potency entry is “inactive”.
As for `Cc1noc(NS(=O)(=O)c2ccc(N/C=C/C(=O)c3ccccc3)cc2)c1C`, the activity, negative = inhibition was -38.3% [at 2.33 µM] (inactive).
As to `CCOc1ccccc1CNCc1c(C(=O)O)c(C)n(Cc2ccc(C)cc2)c1C`, the Potency result is “inactive”.
For `CCOC(=O)c1cc2c(=O)n3ccccc3nc2n(CC2CCCO2)c1=NC(=O)c1ccc(C(C)(C)C)cc1` (stereo unspecified), the Potency entry was “inactive”.
In the case of `Cn1nnnc1SCC(=O)NNC(=O)c1ccc(Br)cc1`, the Potency entry is “inactive”.
On to `COc1cccc(NC(=O)C2CCN(c3cc(C)nc4c(-c5ccc(Cl)cc5)c(C)nn34)CC2)c1`, for which the Potency result was “inactive”.
On to `CN(C)c1ccc(-n2cccc2/C=C2/SC(=Nc3ccc(F)cc3)NC2=O)cc1`, for which the activity, negative = inhibition is -3.36% [at 102 µM] (inactive).
With `COc1ccc(Cn2ccn(CC(=O)Nc3cc(C)ccc3C)c(=O)c2=O)cc1`, the Potency entry is “inactive”.
On the same count and under the same terms, in the case of `CCOCCCNCc1ccc(OCc2ccc(F)cc2)c(OC)c1` it was 7.08 µM (active).
Still for that read-out and setting: in the case of `O=C1/C(=C/c2cccs2)CCc2ccccc21` it was “inactive”; in that of `CC(C)c1ccc(NC(=O)CN(C)S(=O)(=O)c2ccc3c(c2)c(=O)n(C)c(=O)n3C)cc1`, “inactive”; in that of `NS(=O)(=O)c1ccc(CCNc2nc(C(F)(F)F)nc3ccccc23)cc1`, 70.8 µM (active).
For the molecule `COc1cc(NS(=O)(=O)c2cccs2)cc(OC)c1`, the Potency result was “inactive”.
With `COc1ccc(OCC(=O)Nc2cccc(C(=O)OCc3cc(=O)n4nc(C)sc4n3)c2)cc1`, the Potency result is “inactive”.
For `Cc1ccc(S(=O)(=O)N/N=C\c2cc3c(cc2[N+](=O)[O-])OCO3)cc1`, the Potency was 5.62 µM (active).
Regarding `Cc1cc(C)c2c(-c3ccc(F)cc3)c(C#N)c(=O)n(C)c2n1`, the activity, negative = inhibition was -7.15% [at 102 µM] (inactive).
With `COc1ccc(/C(C)=N\NC(=O)c2ccc(-c3ccccc3)cc2)c(F)c1`, the Potency entry is “inactive”.
Regarding `COc1cccc(OC)c1C(=O)Nc1nnc(C(C)C)s1`, the Potency result is “inactive”.
Consider `Cc1ccc(S(=O)(=O)CCC(=O)Nc2nnc(CC(C)C)s2)cc1`, for which the Potency entry was “inactive”.
On to `O=c1/c(=C/c2ccc(CNS(=O)(=O)c3ccccc3)o2)sc2n1CCN=2`, for which the Potency was 39.8 µM (active).
On the same count and under the same terms, the entry for `COc1ccc(CNC(=O)C(C)n2nc(C)c3c(C)n(-c4ccccc4)nc3c2=O)c(OC)c1` (stereo unspecified) is “inactive”.
Still for that read-out and setting: in the case of `CN1CCN(c2ccccc2NC(=O)COc2ccc(C3CCCCC3)cc2)CC1` it was 39.8 µM (active); in that of `CCn1ccnc1CNC(=O)CC1C(=O)NCCN1CCCc1ccccc1` (stereo unspecified), “inactive”; in that of `CCCCC(=O)Nc1ccc2c(c1)OCCO2`, “inactive”.
For `COC(=O)c1cnn(-c2ccc(C(=O)Nc3ccc(OC(F)(F)F)cc3)cc2)c1N`, the Potency result was “inactive”.
Consider `COC(=O)c1ccc(C(=O)NC2CC(C)(C)Cc3c2cnn3-c2ccc(F)cc2)nc1` (stereo unspecified), for which the Potency entry was “inactive”.
On the same count and under the same terms, in the case of `COc1cc2nc(SCC(=O)Nc3ccccc3F)n3nc(-c4ccccc4)nc3c2cc1OC` it was “inactive”; in that of `CCOc1ccccc1CNC(=O)c1cnc2c(-c3ccc(OCC)c(OCC)c3)c(C)nn2c1C`, “inactive”; in that of `CC1CN(CCCOc2ccccc2-c2ccccc2)CC(C)O1` (stereo unspecified), 8.91 µM (active).
In the case of `Cc1ccc(C)c(N2CCN(C(=O)CCCCCn3c(=S)[nH]c4ccc(N5CCOCC5)cc4c3=O)CC2)c1`, the Potency entry is “inactive”.
On the same count and under the same terms, in the case of `COc1ccccc1CNC(=O)NCc1noc2ccc(C)cc12` it was “inactive”; in that of `CC(=O)NC(Cc1ccccc1)C(=O)NC1CCN(c2ncccc2[N+](=O)[O-])CC1` (stereo unspecified), “inactive”; in that of `Cc1ccc2nc(-c3ccncc3)cc(C(=O)Nc3ccc4c(c3)OCCO4)c2c1`, “inactive”.
For the molecule `COc1ccc(CNC(=O)COC(=O)c2c(C)nn(-c3ccccc3)c2C)cc1OC`, the Potency entry was “inactive”.
For `COc1cccc(-c2nc(S(=O)(=O)c3ccc(C)cc3)c(NCc3ccccc3)o2)c1`, the Potency entry is “inactive”.
Regarding `Cc1n[nH]c(=O)nc1N/N=C/c1cccs1`, the Potency result was “inactive”.
In the case of `CCOC(=O)c1c(NC(=O)CSc2cn(CCNC(=O)c3cccc(C(F)(F)F)c3)c3ccccc23)sc2c1CCC2`, the Potency result is “inactive”.
Still for that read-out and setting: in the case of `CN1C(=O)/C(=C/c2ccco2)SC1=Nc1cccc(C(=O)O)c1` it was 28.2 µM (active); in that of `CCCCn1c(SCC(=O)N2CCOCC2)nc2c1c(=O)n(C)c(=O)n2C`, “inactive”; in that of `CCOc1cc(/C=N/NC(=O)CN2CCCCC2)ccc1O`, “inactive”.
In the case of `CCOCC(=O)Nc1ncc(S(=O)(=O)c2ccc([N+](=O)[O-])cc2)s1`, the Potency was 35.5 µM (active).
`Cc1c(CN2CCCCC2)c(O)n(CCO)c(=O)c1C#N`: the Potency was 50.1 µM (active).
On to `Cn1c(=O)n(C)c2cc(C(=O)Nc3ccc4c(c3)OCO4)ccc21`, for which the Potency result is “inactive”.
Take `CC1CCCN(Cc2c(O)ccc3c(=O)c(Oc4ccc(C(C)(C)C)cc4)c(C(F)(F)F)oc23)C1` (stereo unspecified): the Potency entry is “inactive”.
The same measure, in the same setting: in the case of `O=C(Nc1cc(S(=O)(=O)N2CCOCC2)ccc1OCC(F)(F)F)c1ccc(N2CCCC2=O)cc1` it was “inactive”.
Still for that read-out and setting: the figure for `O=C(NN1C(=O)C2C3C=CC(O3)C2C1=O)c1ccncc1` (stereo unspecified) is 44.7 µM (active); for `COc1cccc(CNc2nc(C(F)(F)F)nc3ccccc23)c1` it is “inactive”; for `C#CCOc1ccccc1/C=C1/C(=O)ON=C1C` it is “inactive”.
Still for that read-out and setting: in the case of `COC(=O)/C=C\C(=O)Nc1cccc([N+](=O)[O-])c1` it was 1.41 µM (active).
With `CN(CC(=O)NCc1cccnc1)S(=O)(=O)c1cc(Cl)ccc1Cl`, the Potency entry is “inactive”.
Take `COc1cc(NC(=O)c2ccc(-c3csc(C)n3)cc2)c(OC)cc1Cl`: the Potency entry is “inactive”.

Values taken from PubChem BioAssay AID504332 (National Center for Advancing Translational Sciences (NCATS), 2011).
